hgDAF12 agonist: activates the H. glycines DAF-12 receptor ligand-binding domain; AID 687014; HEK293 GAL4-hgDAF12 UAS-luciferase reporter, agonist luminescence; normalized to butyrate control; activation, % at 6.8 µM; actives 1.8% (n = 370,000);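 active = activation above a cutoff set at the mean of all screened compounds plus 3 SD, cut at about 10% in these data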
DAX1 inh-1: NR0B1 (DAX1) inhibition. P51843. AID 504766. HEK293 Gal4-DAX1 luciferase reporter, luminescence. inhibition, % at 6.75 µM. actives 0.99% (n = 340,000);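 active = inhibition above the mean over all tested compounds plus 3 SD, cut at about 4.2% in these data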;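 note: inhibition shows as a rise in luminescence from relieved DAX1 repression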
Target sequence (P51843 207-470 limits assumed): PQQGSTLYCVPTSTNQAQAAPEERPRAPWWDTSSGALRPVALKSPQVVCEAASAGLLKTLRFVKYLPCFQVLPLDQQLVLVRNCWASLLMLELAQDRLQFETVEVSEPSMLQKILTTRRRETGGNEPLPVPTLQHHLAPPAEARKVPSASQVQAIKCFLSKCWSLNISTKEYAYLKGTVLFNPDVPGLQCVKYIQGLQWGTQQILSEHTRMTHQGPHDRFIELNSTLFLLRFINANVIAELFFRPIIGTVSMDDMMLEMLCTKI
ssDAF-12 act: activators of S. stercoralis DAF-12 nuclear receptor; activation, % at 6.8 µM; AID 652126; actives 1% (n = 370,000); HEK293 ssDAF-12/GRIP1 lit1-tk-luc reporter, luminescence; % of 3 µM dafachronic acid response;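 active = activation above the mean over all tested compounds plus 3 SD, cut at about 0.9% in these data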
DAX1 inh-2: inhibitors of DAX1 repression of SF-1 activated StAR promoter; AID 652010; actives 1.1% (n = 370,000); inhibition, % at 6.8 µM; HEK293T StAR-luciferase reporter, SF-1/DAX-1 repression relief;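 active = inhibition above the mean over all tested compounds plus 3 SD, cut at about 3.6% in these data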;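 note: higher inhibition means more luminescence from relief of DAX-1 repression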
PolyA inhibitor: inhibitors of polyadenylation in S. cerevisiae. S. cerevisiae SKY197-pL101 polyadenylation reporter, beta-gal luminescence; efflux-impaired pdr1/pdr3 knockout yeast; score 100 = 6 SD above DMSO. activity score, % at 12 µM. actives 0.02% (n = 300,000). AID 1875;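 active = lowest replicate activity score at least 50, where 100 means six control SD above control mean; inconclusive = lowest score under 50 but half or more replicates reach 50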;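 note: yeast exposed to compound for 9 h at 30 °C; higher score means more reporter readthrough which indicates perturbed polyadenylation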
hcDAF-12 act: activates DAF-12 receptor from parasite H. contortus; actives 1.4% (n = 370,000); HEK293 hcDAF-12 lit1-tk-luc reporter, luminescence; 0% DMSO, 100% Δ7-dafachronic acid; activation, % at 6.8 µM;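 active = activation above the mean of all tested compounds plus 3 SD, cut at about 5.5% in these data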
DAX1 conf: NR0B1 (human) inhibition, confirmation; shares compounds with DAX1 inh-2; HEK293T StAR-promoter luciferase reporter, SF-1/DAX-1 repression; inhibition, % at 6.8 µM; actives 87% (n = 2,400); AID 652134;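 active = inhibition above the average of every tested compound plus 3 SD, cut at about 3.8% in these data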;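 note: active compounds raise luminescence by relieving repression of the StAR reporter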
SF1 AF2mut Luc: nonselective inhibitor or artifact in SF-1 mutant DAX1 counter-screen | shares compounds with DAX1 inh-2 | HEK293 StAR-luciferase, SF-1 AF2 mutant, luminescence | inhibition, % at 6.8 µM | actives 78% (n = 2,400);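 active = inhibition above the mean of all tested compounds plus 3 SD, cut at about 3% in these data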
LXR ag: LXR-beta agonism as hcDAF-12 counter-screen; activation, % at 6.8 µM; HEK293 Gal4-LXR tk-luc reporter, luminescence, 24 h; normalized: DMSO 0%, positive control 100%; 3,400 tested, under 10 active; shares compounds with hcDAF-12 act;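 active = mean percent activation of the reporter above a cutoff set as the average over tested compounds plus their standard deviation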
hcDAF12 conf: confirmation of H. contortus DAF-12 agonists. shares compounds with hcDAF-12 act. HEK293 hcDAF-12 lit1-tk-luc reporter, luminescence; % of Δ7-dafachronic acid response. activation, % at 6.8 µM. actives 61% (n = 3,400). AID 743032;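 active = mean activation across triplicate tests above the threshold derived from the earlier primary screen, cut at about 5.5% in these data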
Numbers stand for hits; n = inactive; u = inconclusive; x = no result shown. Hits are enriched below; roughly 4.1% of the tested compounds scored in any of these assays.

SMILES	hgDAF12 agonist	DAX1 inh-1	ssDAF-12 act	DAX1 inh-2	PolyA inhibitor	hcDAF-12 act	DAX1 conf	SF1 AF2mut Luc	others
O=C(/C=C/Nc1ccccc1C(F)(F)F)c1ccco1	19.1	n	1.1	4.9	n	10.5	13.3	8.3	LXR ag=n;hcDAF12 conf=9.1
Cc1ccc(SCc2cn3cc(Cl)ccc3n2)cc1	n	n	n	n	n	n	x	x
Cc1ccc(C(=O)c2c3ccc(C(F)(F)F)cc3[n+]([O-])n2CCCC(N)=O)cc1	n	n	n	n	n	n	x	x
Oc1c(Cl)cccc1C=Nc1cc(C(F)(F)F)ccc1N1CCCC1	n	n	n	n	n	n	x	x
Cc1ccc(-c2cc(-c3ccccc3)no2)c(O)c1	11.2	n	3.1	6.8	n	15.9	14.0	3.7	LXR ag=n;hcDAF12 conf=19.2
COc1ccc(-c2cn3cc(C)ccc3n2)cc1F	n	n	n	4.8	n	5.6	12	n
COc1cc(/C=N/n2cnnc2)ccc1OCc1ccccc1	n	n	n	n	n	n	x	x
O=C1[C@H](c2ccccc2)[C@@H](c2ccncc2)N1c1ccncc1	n	x	n	n	x	n	x	x
Clc1cnc(N/N=C/c2ccco2)c(Cl)c1	11.1	n	n	4.8	n	7.9	14.5	8.8	LXR ag=n;hcDAF12 conf=8.0
Cc1ccc(N=C/C(C(=O)C(F)(F)F)=C(\O)c2ccco2)cc1Cl	16.3	n	1.4	5.2	n	17.8	16.3	8.7	LXR ag=n;hcDAF12 conf=10.2
COc1cc(OC)cc(C(=O)NCCN2C(=O)C3C4C=CC(C4)C3C2=O)c1 (stereo not given)	n	x	n	n	x	n	x	x
O=C(Nc1ccc2[nH]ncc2c1)c1cccc(F)c1	n	n	n	n	n	n	x	x
Nc1ccn([C@@H]2O[C@H](C(=O)N3CCN(CCO)CC3)[C@@H](O)[C@H]2O)c(=O)n1	n	x	n	n	x	n	x	x
Cc1ccc(NC(=O)N2CCC(N(C)CCC(C)C)CC2)cc1F	n	x	n	n	x	n	x	x
N#C/C(=C\c1ccc2c(c1)OCO2)C(N)=S	n	x	n	n	n	n	x	x
CC1CCN(C(=O)c2cc3c(ccc4ccccc43)o2)CC1	12.0	n	n	19.0	n	9.1	10.3	4.3	LXR ag=n;hcDAF12 conf=6.5
c1ccc(-c2csc(Nc3ccc4c(c3)OCO4)n2)cc1	21.3	x	2.6	22.5	x	17.2	14.0	7.8	LXR ag=n;hcDAF12 conf=16.7
CC(C)(C)c1ccc(Nc2n[nH]c3ccccc23)cc1	27.8	x	2.9	10.8	x	13.4	11.7	4.6	LXR ag=n;hcDAF12 conf=20.1
O=C(Nc1ccon1)c1sc2cc(F)ccc2c1Cl	n	n	n	n	x	n	x	x
CC(C)N1C(=O)CC2(CC[N+](C)(CCOC(=O)C(c3ccccc3)c3ccccc3)CC2)C1=O (stereo not given)	n	n	n	n	n	n	x	x
Cc1ccc(Nc2nc(-c3ccc(C)cc3)c(CC(=O)O)s2)cc1	n	n	n	n	n	n	x	x
COc1ccc(CCCc2nnc(SCC(=O)NN)o2)c(C)c1	n	n	n	n	n	n	x	x
Cc1ccc(C(=O)Nc2ccc3ccccc3c2)cc1	n	n	n	n	n	n	x	x
CCC[C@@H]1CCCO[C@@](C(=O)NCc2cc(C)n(C)n2)(C(F)(F)F)C1	n	n	n	n	n	n	x	x
Cc1ccsc1C(=O)NNC(=O)C1C2C=CC(C2)C1C(=O)O (stereo not given)	17.1	n	1.1	5.2	x	9.5	3.8	n
SMILES	hgDAF12 agonist	DAX1 inh-1	ssDAF-12 act	DAX1 inh-2	PolyA inhibitor	hcDAF-12 act	DAX1 conf	SF1 AF2mut Luc	others
CC(=O)c1sc(N/N=C/c2cccc([N+](=O)[O-])c2)nc1C	n	n	n	n	n	n	x	x
Cc1nc2ccc(Br)cn2c1C(=O)N/N=C\c1ccc(C(C)C)cc1	n	n	n	n	n	n	x	x
Cc1ccc(-n2ncc(C(=O)Nc3cc(Cl)cc(Cl)c3)c2C2CCNCC2)cc1C	n	n	n	n	n	n	x	x
O=C(c1c(Cl)nc2sccn12)N(C(=O)c1c(Cl)nc2sccn12)c1ccc(Cl)cn1	n	n	1.2	5.4	n	7.9	10.9	3.0	LXR ag=n;hcDAF12 conf=11.0
COc1ccc(-c2cn3c4c(sc3n2)CCCC4)cc1	13.1	n	1.3	5.1	n	17.4	11.7	7.9	LXR ag=n;hcDAF12 conf=20.4
CCc1ccc(NC(=O)c2noc3c2CCC3)cc1	12.1	n	1.4	5.7	n	9.3	21.2	7.9	LXR ag=n;hcDAF12 conf=14.3
O=C(O)c1ccc(N/N=C/c2ccc(-c3ccccc3)cc2)cc1	12.6	5.5	1.3	7.7	n	7.6	19.3	8.5	LXR ag=n;hcDAF12 conf=6.2
O=C(COc1ccccc1Br)NC(=O)NC1CCCC1	n	n	n	4.9	x	n	7.3	4.3
Cc1ccnc(NC(=O)CNC(=O)c2ccccc2Br)c1	n	n	n	5.0	n	n	7.0	3.7
CCOC(=O)CC1C(=O)NCCN1C(=O)c1ccc(Cl)cc1 (stereo not given)	n	n	n	n	n	n	x	x
Cn1ccc(C(=O)Nc2sc3c(c2C(N)=O)CCCCC3)n1	12	n	n	10	n	7.8	4.9	n	LXR ag=n;hcDAF12 conf=6.9
Cc1c(C(=O)N2CCCCC2)oc2ccc(Br)cc12	11	n	n	5.5	n	n	5.8	4.0
COC(=O)c1c(-c2cccnc2)csc1NC(=O)c1ccc2c(c1)OCO2	n	n	n	8.2	n	n	12	6.8
COc1ccc(/C=N/Nc2ccc(C(=O)O)cc2)cc1OC	11	n	n	5.3	n	6.1	17	5.8
COC(=O)c1ccc(C(=O)Nc2ccc3nc(-c4ccncc4)[nH]c3c2)cc1	n	n	n	n	n	n	x	x
Clc1ccc2nc(CSc3nnc4ccccn34)cn2c1	n	n	n	5.1	n	5.6	14	8.8
O=C(C=Cc1ccccc1)N1CCCCC1	n	n	n	5.2	x	n	6.2	4.7
Cc1c(C(=O)NCC2CCCO2)oc2ccccc12 (stereo not given)	n	n	n	n	x	n	x	x

Screening data deposited in PubChem BioAssay by several laboratories.
